# Measurements published in ChEMBL document CHEMBL4513146, “CO-ADD screening of Karazin Kharkiv National University (Ukraine) compounds”.
# Potency and affinity values are given separately.
# Tested on: Klebsiella pneumoniae
# Conditions: Concentration 32 ug.mL-1;; ASSAY_TEST Inhibition of Bacterial Growth; detection method Absorption (OD600); MEDIA CAMHB; plate type 384well; NBS; CORNING #3640; time 18 hr
row,SMILES,Inhibition [%]
1,COc1ccc(Cl)cc1NC(=O)CSc1nc2ccccc2n2c(C(C)C)nnc12,-0.34
2,CC(C)Cn1c(=O)c2sccc2n2c(=O)n(Cc3cccc(Br)c3)nc12,8.23
3,Cc1cccc(C)c1NC(=O)CSc1nnc2c3cc(-c4ccccc4)nn3ccn12,-14.45
4,COc1ccc(NC(=O)Cn2nc3ccc(SC(C)(C)C)nn3c2=O)cc1OC,16.54
5,O=C(Cn1nc2nc(Nc3ccc(F)cc3)ccn2c1=O)NCC1CCCO1 (stereo not drawn),12.02
6,CCCCOc1ccc(-c2cc3c4nnc(SCC(=O)Nc5cc(C)ccc5OC)n4ccn3n2)cc1,-4.93
7,CSc1ccc(CNC(=O)Cn2nc3c(N4CCOCC4)nccn3c2=O)cc1,9.81
8,Cc1ccc(-c2cc3c4nn(CC(=O)Nc5cc(Cl)ccc5C)c(=O)n4ccn3n2)cc1C,6
9,CCOc1ccc(C(=O)CSc2nnc3c(=O)n(-c4ccc(F)cc4)ccn23)cc1,4.99
10,CCCN(C)c1nccn2c(=O)n(CC(=O)Nc3ccc(OC)c(Cl)c3)nc12,9.65
11,CCOc1ccc(C(=O)Cn2nc3n(Cc4ccccc4OC)c(=O)c4sccc4n3c2=O)cc1,8.36
12,CC(C)c1ccc(NC(=O)CSc2nc3ccccc3n3cnnc23)cc1,3.82
13,Cc1cccc(NC(=O)Cn2nc3c(SC4CCCCC4)nccn3c2=O)c1C,7.9
14,Cc1ccc(NC(=O)Cn2nc3ccc(SCc4ccc(Cl)cc4)nn3c2=O)cc1,-9.13
15,CC(C)c1nnc2c(SCC(=O)Nc3ccc(Br)cc3F)nc3ccccc3n12,8.89
16,COc1ccc(NC(=O)Cn2nc3c4cc(-c5ccc(C)c(C)c5)nn4ccn3c2=O)cc1,9.06
17,CCC(C)NC(=O)c1ccc2c(=O)n(CCC(C)C)c3nn(CC#N)c(=O)n3c2c1 (stereo not drawn),14.77
18,Cc1ccc(-n2ccn3c(SCC(=O)c4c[nH]c5ccccc45)nnc3c2=O)cc1C,9.4
19,CCCN(C)c1nccn2c(=O)n(CC(=O)Nc3cccc(Cl)c3F)nc12,7.25
20,CC1CCc2c(sc3ncn4c(=O)n(CC(=O)Nc5ccc6c(c5)CCC6)nc4c23)C1 (stereo not drawn),13.08

row,SMILES,Inhibition [%]
1,O=c1n(Cc2nc(-c3ccc(Cl)cc3)no2)nc2ccc(-c3ccccc3)nn12,13.55
2,COc1ccc(NC(=O)Cn2nc3ccc(-c4ccc(Cl)cc4)nn3c2=O)cc1OC,8.45
3,COc1ccc(CN(c2cc(C)cc(C)c2)S(=O)(=O)c2cccn3c(C)nnc23)cc1,-1.14
4,CCc1ccccc1NC(=O)Cn1nc2n(CCC(C)C)c(=O)c3sccc3n2c1=O,0.67
5,COC(=O)c1cccc(NC(=O)Cn2nc3c(N4CCC(C)CC4)nccn3c2=O)c1,5.33
6,Cc1ccc(Cn2nc3c(=O)n(-c4ccc(C)c(C)c4)ccn3c2=O)cc1,14.01
7,COc1ccc(CNC(=O)CSc2nnc3c4cc(-c5ccc(OC)cc5)nn4ccn23)cc1,-0.91
8,Cc1cc(C)cc(Nc2nc(C)cc3nn(CC(=O)Nc4ccc(F)cc4F)c(=O)n23)c1,15.5
9,N#CCn1nc2n(CCC(=O)NC3CCCCC3)c(=O)c3ccccc3n2c1=O,0.53
10,CCCCOc1ccc(-c2cc3c4nnc(SCC(=O)Nc5ccc(OC)cc5)n4ccn3n2)cc1,6.75
11,COc1ccc(OC)c(NC(=O)Cn2nc3ccc(-c4ccc(C)cc4)nn3c2=O)c1,1.76
12,COc1cccc(-n2ccn3c(SCC(=O)Nc4cc(Cl)ccc4OC)nnc3c2=O)c1,5.24
13,CCOc1ccc(N(Cc2ccccc2)S(=O)(=O)c2ccc3nncn3c2)cc1,6.93
14,Cc1cccc(NC(=O)Cn2nc3ccc(-c4ccc(C)c(C)c4)nn3c2=O)c1,-0.51
15,Cc1ccc(-n2ccn3c(SC(C)C(=O)Nc4ccc5c(c4)OCCO5)nnc3c2=O)cc1C (stereo not drawn),15.49
16,CCCCN(CC)c1ccc2nnc(CCc3nc(-c4ccc(OCc5ccccc5)cc4)no3)n2n1,10.12
17,CCCn1c(=O)c2sccc2n2c(CCC(=O)NC(C)C34CC5CC(CC(C5)C3)C4)nnc12 (stereo not drawn),1.34
18,Cc1cc(Br)ccc1NC(=O)Cn1nc2c(Sc3ccccc3)nccn2c1=O,5.06
19,CCc1cccc(NC(=O)Cn2nc3c(Sc4ccc(C)cc4C)nccn3c2=O)c1,-3.14

# Tested on: Candida albicans
# Conditions: Concentration 32 ug.mL-1; ASSAY_TEST Inhibition of Fungal Growth; detection method Absorption (OD530)
row,SMILES,Inhibition [%]
1,COc1ccc(Cl)cc1NC(=O)CSc1nc2ccccc2n2c(C(C)C)nnc12,58.61
2,CC(C)Cn1c(=O)c2sccc2n2c(=O)n(Cc3cccc(Br)c3)nc12,-0.42
3,Cc1cccc(C)c1NC(=O)CSc1nnc2c3cc(-c4ccccc4)nn3ccn12,-0.49
4,COc1ccc(NC(=O)Cn2nc3ccc(SC(C)(C)C)nn3c2=O)cc1OC,-0.86
5,O=C(Cn1nc2nc(Nc3ccc(F)cc3)ccn2c1=O)NCC1CCCO1 (stereo not drawn),1.89
6,CCCCOc1ccc(-c2cc3c4nnc(SCC(=O)Nc5cc(C)ccc5OC)n4ccn3n2)cc1,45.46
7,CSc1ccc(CNC(=O)Cn2nc3c(N4CCOCC4)nccn3c2=O)cc1,3.79
8,Cc1ccc(-c2cc3c4nn(CC(=O)Nc5cc(Cl)ccc5C)c(=O)n4ccn3n2)cc1C,4.85
9,CCOc1ccc(C(=O)CSc2nnc3c(=O)n(-c4ccc(F)cc4)ccn23)cc1,1.29
10,CCCN(C)c1nccn2c(=O)n(CC(=O)Nc3ccc(OC)c(Cl)c3)nc12,7.19
11,CCOc1ccc(C(=O)Cn2nc3n(Cc4ccccc4OC)c(=O)c4sccc4n3c2=O)cc1,6.12
12,CC(C)c1ccc(NC(=O)CSc2nc3ccccc3n3cnnc23)cc1,7.46
13,Cc1cccc(NC(=O)Cn2nc3c(SC4CCCCC4)nccn3c2=O)c1C,-1.44
14,Cc1ccc(NC(=O)Cn2nc3ccc(SCc4ccc(Cl)cc4)nn3c2=O)cc1,7.44
15,CC(C)c1nnc2c(SCC(=O)Nc3ccc(Br)cc3F)nc3ccccc3n12,0.43
16,COc1ccc(NC(=O)Cn2nc3c4cc(-c5ccc(C)c(C)c5)nn4ccn3c2=O)cc1,19.37
17,CCC(C)NC(=O)c1ccc2c(=O)n(CCC(C)C)c3nn(CC#N)c(=O)n3c2c1 (stereo not drawn),0.65
18,Cc1ccc(-n2ccn3c(SCC(=O)c4c[nH]c5ccccc45)nnc3c2=O)cc1C,3.27
19,CCCN(C)c1nccn2c(=O)n(CC(=O)Nc3cccc(Cl)c3F)nc12,0.78
20,CC1CCc2c(sc3ncn4c(=O)n(CC(=O)Nc5ccc6c(c5)CCC6)nc4c23)C1 (stereo not drawn),4.62

row,SMILES,Inhibition [%]
1,O=c1n(Cc2nc(-c3ccc(Cl)cc3)no2)nc2ccc(-c3ccccc3)nn12,2.36
2,COc1ccc(NC(=O)Cn2nc3ccc(-c4ccc(Cl)cc4)nn3c2=O)cc1OC,-2.47
3,COc1ccc(CN(c2cc(C)cc(C)c2)S(=O)(=O)c2cccn3c(C)nnc23)cc1,2.31
4,CCc1ccccc1NC(=O)Cn1nc2n(CCC(C)C)c(=O)c3sccc3n2c1=O,8.44
5,COC(=O)c1cccc(NC(=O)Cn2nc3c(N4CCC(C)CC4)nccn3c2=O)c1,2.15
6,Cc1ccc(Cn2nc3c(=O)n(-c4ccc(C)c(C)c4)ccn3c2=O)cc1,3.7
7,COc1ccc(CNC(=O)CSc2nnc3c4cc(-c5ccc(OC)cc5)nn4ccn23)cc1,1.93
8,Cc1cc(C)cc(Nc2nc(C)cc3nn(CC(=O)Nc4ccc(F)cc4F)c(=O)n23)c1,32.59
9,N#CCn1nc2n(CCC(=O)NC3CCCCC3)c(=O)c3ccccc3n2c1=O,1.95
10,CCCCOc1ccc(-c2cc3c4nnc(SCC(=O)Nc5ccc(OC)cc5)n4ccn3n2)cc1,3.4
11,COc1ccc(OC)c(NC(=O)Cn2nc3ccc(-c4ccc(C)cc4)nn3c2=O)c1,0.83
12,COc1cccc(-n2ccn3c(SCC(=O)Nc4cc(Cl)ccc4OC)nnc3c2=O)c1,13.1
13,CCOc1ccc(N(Cc2ccccc2)S(=O)(=O)c2ccc3nncn3c2)cc1,2.75
14,Cc1cccc(NC(=O)Cn2nc3ccc(-c4ccc(C)c(C)c4)nn3c2=O)c1,-1.03
15,Cc1ccc(-n2ccn3c(SC(C)C(=O)Nc4ccc5c(c4)OCCO5)nnc3c2=O)cc1C (stereo not drawn),0.29
16,CCCCN(CC)c1ccc2nnc(CCc3nc(-c4ccc(OCc5ccccc5)cc4)no3)n2n1,5.5
17,CCCn1c(=O)c2sccc2n2c(CCC(=O)NC(C)C34CC5CC(CC(C5)C3)C4)nnc12 (stereo not drawn),7.2
18,Cc1cc(Br)ccc1NC(=O)Cn1nc2c(Sc3ccccc3)nccn2c1=O,6.68
19,CCc1cccc(NC(=O)Cn2nc3c(Sc4ccc(C)cc4C)nccn3c2=O)c1,5.97
